Results: PubChem BioAssay (EPA / NIEHS)
Results filed as inconclusive are left out. The source made the active and inactive calls. How the source made its calls: active means hit-call score of the fitted dose curve at least 0.9, where 1 is the maximum; inconclusive means response in the unintended direction; inactive means score below 0.9.

How the values were obtained:
[1] = TOX21_p53_BLA_p2_viability: Viability Assessment in the Tox21 HCT-116 p53 Agonism Beta-lactamase Assay, Phase 2 (AID 2283591);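 further: compound exposure lasted 16 h at 37 °C; actives lower the ATP signal meaning cytotoxicity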
Procedure, shortened: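 HCT116 p53-bla cells, 4000/well, dosed after 5 h plating (217-fold dilution of DMSO stocks) and incubated 16 h at 37C. Viability taken as cellular ATP by CellTiter-Glo luminescence after 30 min RT; signal loss marks cytotoxicity.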

[2] = molecular target: Cellular tumor antigen p53 (Homo sapiens) (UniProt P04637); experiment: TOX21_p53_BLA_p2_ratio: Tox21 HCT-116 p53 Agonism Beta-lactamase Assay, Ratio, Phase 2 (AID 2283592)
Procedure, shortened: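 Gain-of-signal p53 agonism was scored from the beta-lactamase FRET ratio (460/530 nm, 405 nm excitation) in HCT116 cells treated 16 h at 37C, 5% CO2, with DMSO serving as negative control and baseline.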

[3] = TOX21_p53_BLA_p3_viability: Viability Assessment in the Tox21 HCT-116 p53 Agonism Beta-lactamase Assay, Phase 3 (AID 2283593);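 further: cells exposed to compound for 16 h before reading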
Procedure, shortened: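 HCT116 cells, 4000/well, dosed 5 h after plating by pin transfer (217-fold dilution from DMSO stock) and incubated 16 h at 37C, 5% CO2. Viability read as ATP luminescence with CellTiter-Glo after 30 min at room temperature.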

[4] = molecular target: Cellular tumor antigen p53 (Homo sapiens) (UniProt P04637); experiment: TOX21_p53_BLA_p3_ratio: Tox21 HCT-116 p53 Agonism Beta-lactamase Assay, Ratio, Phase 3 (AID 2283596)
Procedure, shortened: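 HCT116 p53-bla cells (4000/well) given compound in DMSO (217-fold dilution) after 5 h, incubated 16 h at 37C. CCF4-AM substrate 2 h at room temperature; 460/530 nm emission ratio, gain fitted against DMSO.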

[5] = TOX21_p53_BLA_p4_viability: Viability Assessment in the Tox21 HCT-116 p53 Agonism Beta-lactamase Assay, Phase 4 (AID 2283597);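 further: hits lower the luminescence signal meaning cytotoxicity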
Procedure, shortened: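 Following a 16 h exposure at 37C, the treated HCT116 wells were first read for the FRET ratio. They were then lysed with CellTiter-Glo, and ATP luminescence was recorded after 30 min at room temperature.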

[6] = molecular target: Cellular tumor antigen p53 (Homo sapiens) (UniProt P04637); experiment: TOX21_p53_BLA_p5_ratio: Tox21 HCT-116 p53 Agonism Beta-lactamase Assay, Ratio, Phase 5 (AID 2283599)
Procedure, shortened: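 HCT-116 p53-bla cells (4000/well) plated 5 h, dosed with compound (217-fold DMSO dilution) for 16 h at 37 C; CCF4-AM substrate 2 h at room temperature. Activity is the 460/530 nm emission ratio (405 nm excitation), fitted in gain-of-signal direction versus DMSO.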

[7] = TOX21_p53_BLA_p5_viability: Viability Assessment in the Tox21 HCT-116 p53 Agonism Beta-lactamase Assay, Phase 5 (AID 2283600)
Procedure, shortened: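 After the 460/530 nm beta-lactamase measurement, the wells received an ATP-detection luciferase reagent; signal was read 30 min later at RT. Compound treatment lasted 16 h on cells pre-incubated 5 h post-seeding.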

[8] = molecular target: Cellular tumor antigen p53 (Homo sapiens) (UniProt P04637); experiment: TOX21_p53_BLA_p4_ratio: Tox21 HCT-116 p53 Agonism Beta-lactamase Assay, Ratio, Phase 4 (AID 2283601)
Procedure, shortened: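 HCT-116 p53 beta-lactamase reporter cells (4000/well) preincubated 5 h, then compound (217-fold dilution of DMSO stock) for 16 h at 37C. CCF4-AM substrate added 2 h at room temperature; 460/530 nm emission ratio fitted upward versus DMSO.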

[9] = tested on: Thyroperoxidase (TPO), gene 54314; experiment: CCTE_Simmons_AUR_rTPO: CCTE's Amplex UltraRed Assay for Thyroperoxidase (TPO) Inhibition, Simmons Lab (AID 2283662);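 further: potency for loss of signal meaning inhibition of peroxidase activity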
Procedure, shortened: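 Rat thyroid microsomal TPO + 25 uM AUR in 200 mM K phosphate; cpd 5 nM–87.5 uM [final], 8 conc, 0.5% DMSO; 300 uM H2O2 starts rxn; 37C dark 30 min; endpoint FI 544/590 nm; n=3.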

[10] = CCTE_Simmons_CellTiterGLO_HEK293T: Viability Assessment in CCTE's Assays for Thyroperoxidase (TPO) Inhibition, Simmons Lab (AID 2283665);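 further: cells exposed to compound for 24 h before readout; actives reduce ATP signal below DMSO vehicle meaning cytotoxicity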
Procedure, shortened: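 HEK293T, 10 000 cells/well, DMEM + 1% FBS; 8-pt titration 5 nM–87.5 uM [final], 0.5% DMSO; 24 hr, 37C, 5% CO2; CellTiter-Glo luminescence; n=3 biological replicates.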

[11] = STM_H9_OrnCyssISnorm_ratio: Stemina devTOX quickPredict H9 human embryonic stem cell (hESC)-based Assay for Ornithine (ORN):Cystine (CYSS) Ratio (AID 2283714)
Procedure, shortened: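 Undifferentiated H9 hESCs exposed 72 h, media and compound replaced every 24 h; final 24-h conditioned media deproteinized and analysed by UPLC-HRMS against C13 spike-ins. Value is the internal-standard-normalized ORN/CYSS ratio versus 0.1% DMSO.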

[12] = molecular target: Luciferin 4-monooxygenase (Photinus pyralis) (UniProt P08659); experiment: CCTE_Simmons_QuantiLum_inhib_2: CCTE's Firefly Luciferase Inhibition Assay, Simmons Lab (AID 2283767);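 further: potency for inhibitors that lower luciferase luminescence relative to DMSO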
Procedure, shortened: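 Luminescence loss relative to DMSO vehicle defines inhibition; detection reagent containing 150 uM D-luciferin and 147 uM dATP (final, pH 7.8) is injected immediately before each read. Enzyme is preincubated with an 8-point titration (5 nM–87.5 uM final) for 30 min at 37C.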

[13] = ATG_XTT_Cytotoxicity: Cytotoxicity Assessment in the Attagene TRANS-FACTORIAL HepG2 Assay (AID 2283584);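 on AC50: cells exposed to compound for 24 h before reading; active means loss of viability signal versus DMSO baseline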
Procedure, shortened: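 Viability endpoint from XTT after 24 h chemical exposure of reporter-transfected human HepG2 liver cells; signal loss fitted relative to DMSO negative control.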

Measured: AC50

Sequence of Cellular tumor antigen p53 (Homo sapiens) (P04637 whole entry, looked up): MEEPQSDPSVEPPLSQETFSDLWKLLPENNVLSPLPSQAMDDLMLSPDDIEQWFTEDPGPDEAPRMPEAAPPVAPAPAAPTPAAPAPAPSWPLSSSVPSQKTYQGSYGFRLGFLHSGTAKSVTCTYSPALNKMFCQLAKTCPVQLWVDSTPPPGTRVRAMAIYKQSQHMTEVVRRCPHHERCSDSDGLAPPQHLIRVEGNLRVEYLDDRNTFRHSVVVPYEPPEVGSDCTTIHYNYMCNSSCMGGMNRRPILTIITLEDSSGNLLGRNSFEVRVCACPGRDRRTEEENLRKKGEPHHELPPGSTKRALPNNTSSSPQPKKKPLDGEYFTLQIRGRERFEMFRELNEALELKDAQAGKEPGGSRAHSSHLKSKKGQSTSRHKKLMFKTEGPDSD
Sequence of Luciferin 4-monooxygenase (Photinus pyralis) (P08659 whole entry, looked up): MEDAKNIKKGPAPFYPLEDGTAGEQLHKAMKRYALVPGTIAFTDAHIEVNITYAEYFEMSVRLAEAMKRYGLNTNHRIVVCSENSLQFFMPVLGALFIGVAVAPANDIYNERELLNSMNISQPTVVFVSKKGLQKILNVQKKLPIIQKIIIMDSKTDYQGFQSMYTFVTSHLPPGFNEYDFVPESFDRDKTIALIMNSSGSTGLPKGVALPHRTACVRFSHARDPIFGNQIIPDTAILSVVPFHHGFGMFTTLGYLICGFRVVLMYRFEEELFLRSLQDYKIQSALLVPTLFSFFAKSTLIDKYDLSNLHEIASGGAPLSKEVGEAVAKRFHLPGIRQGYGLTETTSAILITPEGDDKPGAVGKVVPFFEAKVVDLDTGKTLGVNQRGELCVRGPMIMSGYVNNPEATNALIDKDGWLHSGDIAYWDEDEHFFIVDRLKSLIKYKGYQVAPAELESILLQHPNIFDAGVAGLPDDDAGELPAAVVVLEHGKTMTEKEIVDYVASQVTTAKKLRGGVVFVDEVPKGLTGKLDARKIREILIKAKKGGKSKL

CCN=C1C=CC(=C(c2ccc(N(CC)CC)cc2)c2ccc(N(CC)CC)cc2)c2ccccc21
active: [1] 60.4 µM | [2] 559 nM | [3] 66.1 µM | [4] 2.8 µM | [5] 45.9 µM | [6] 57.2 µM | [7] 69.4 µM | [8] 50 µM | [9] 33.4 µM | [10] 1.72 µM | [11] 151 nM | [12] 7.95 µM

CC(C)OC(=O)COc1ccc(Cl)cc1Cl
not listed: [1] | [9] | [10] | [11] | [12]
inactive: all other assays above

O=C1c2c(O)ccc(Nc3ccc(CCO)cc3)c2C(=O)c2c([N+](=O)[O-])ccc(O)c21
inactive: [13] | [1] | [2] | [5] | [6] | [8]

CCOC(OCC)OCC
inactive: [13] | [3] | [6] | [7]

Cc1ccc2c(c1)OCC(=O)CO2
inactive: [13] | [1] | [2] | [4] | [5] | [8]

CCC(C)CO (stereo unspecified)
inactive: [13] | [2] | [3] | [4] | [6] | [7] | [8]

CCCCCCCCn1sc(Cl)c(Cl)c1=O
active: [13] 31.5 µM | [1] 85.9 µM | [3] 40.7 µM | [4] 21.7 µM | [5] 80.4 µM
inactive: [6] | [7] | [8]

F[Si-2](F)(F)(F)(F)F
not listed: [1] | [9] | [10] | [11] | [12]
inactive: all other assays above

CSc1ccc(Cl)cc1
not listed: [9] | [10] | [11] | [12] | [13]
inactive: all other assays above

CC(C)CCCC(C)CCO (stereo unspecified)
inactive: [13] | [1] | [2] | [3] | [6] | [7] | [8]

OCC1CCCO1 (stereo unspecified)
inactive: [1] | [2] | [3] | [5] | [6] | [7] | [8]
